Source: PubChem BioAssay (Corson Lab, School of Medicine, Indiana University)
The entries come from a sample that favours hits as a whole.
FECH inh – blocks human mitochondrial ferrochelatase activity | hit rate 3.3% among 20,000 | calls only at 10 µM (by protocol) | AID 1671448 | purified FECH, Ni-mesoporphyrin absorbance 550 nm;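 active = enzyme reaction rate more than 3 SD below the solvent-only control wells on the same plate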;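 note: lower slope than DMSO wells means FECH inhibition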
Target sequence (P22830 whole entry, looked up): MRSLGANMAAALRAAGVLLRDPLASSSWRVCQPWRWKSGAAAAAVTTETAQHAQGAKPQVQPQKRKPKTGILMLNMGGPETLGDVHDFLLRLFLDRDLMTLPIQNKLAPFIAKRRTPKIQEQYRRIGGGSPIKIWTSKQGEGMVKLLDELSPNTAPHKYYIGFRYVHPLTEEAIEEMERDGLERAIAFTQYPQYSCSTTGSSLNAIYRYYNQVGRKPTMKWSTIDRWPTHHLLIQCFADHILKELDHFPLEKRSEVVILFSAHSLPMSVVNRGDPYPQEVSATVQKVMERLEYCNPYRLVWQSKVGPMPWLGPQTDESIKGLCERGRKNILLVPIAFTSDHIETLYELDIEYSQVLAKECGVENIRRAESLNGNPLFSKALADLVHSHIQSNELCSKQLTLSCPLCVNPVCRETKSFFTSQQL
Starred values were filed as active, the others as inactive; i = inactive; + = active, no number.

SMILES | FECH inh
O=C(CN1CCN(Cc2ccccc2Cl)S1(=O)=O)Nc1cccc(F)c1 | i
COc1ccc(C2C=C(c3ccccc3)Nc3nc(NS(=O)(=O)c4ccc(C)cc4)nn32)cc1 (configuration not stated) | i
CCc1cc(Sc2ccc(NC(=O)c3cc(OC)cc(OC)c3)cc2)n2ncnc2n1 | i
CC/C=C\CCCN1CCC2(CC1)CNC(=O)C2 | i
COc1cc(C)c(-c2c(-c3ccccc3)ncn2Cc2ncc[nH]2)cc1C | i
Cc1nc2nc[nH]n2c(=O)c1NC(=O)NCc1ccc(F)cc1 | i
O=C(Nc1ccc2ncsc2c1)c1cccc(CN2CCCC(O)C2)c1 (configuration not stated) | +
Cc1noc(C)c1CCNC(=O)c1nc(N2CCCC2)c2oc3ccccc3c2n1 | i
Cc1ccc(-c2cc(N3CCN(S(=O)(=O)c4ccc(CC(C)C)cc4)CC3)ncn2)cc1 | i
O=S(=O)(Nc1nc2n(n1)C(c1ccc(F)cc1)C=C(c1ccc(Cl)cc1)N2)c1ccc(Cl)cc1 (configuration not stated) | i
Cc1cc(C)n2nc(CN(C(=O)c3ccco3)c3ccc(F)cc3)nc2n1 | +
O=C(NCCN1CCCC1)C1CCN(c2ccc(-c3cccs3)nn2)CC1 | i
CCCNCc1cc(=O)n2[nH]c(-c3ccc(C(C)(C)C)cc3)nc2n1 | i
CCOC(=O)C1CCN(S(=O)(=O)c2cc(N3C(=O)CCS3(=O)=O)ccc2OC)CC1 | i
CCNc1ncc(C(=O)N2CCOC(CCCC(C)C)C2)cn1 (configuration not stated) | i
COc1ccc(C)cc1Nc1c(-c2ccc3c(c2)CCCC3)c(=O)c1=O | i
CNC(=O)c1[nH]cnc1C(=O)NCc1ccccc1 | +
CCc1ccc(NCc2nc3nc4c(c(=O)n3[nH]2)CCC4)cc1 | +
COc1cccc(-c2cc(CN3Cc4ncccc4C3=O)no2)c1 | i
CCCCOc1ccc(S(=O)(=O)N2CCN(c3nc(C)cc(N4CCN(C)CC4)n3)CC2)cc1 | i
CN(C)CCCn1ccnc1-c1ccnn1-c1ccccc1 | i
Cc1cc(NC(=O)c2c(F)cccc2Cl)n(-c2ncnc3c2cnn3-c2cccc(C)c2C)n1 | i
CCCNC(=O)NCc1cc(C)cc2c(C)c(CC)[nH]c12 | i
Cc1ccc(C)c(NS(=O)(=O)c2ccc(N)c(S(N)(=O)=O)c2)c1 | +
Cc1ccc(NC(=O)CN2CCN(Cc3cccc(C)c3)S2(=O)=O)cc1 | +
SMILES | FECH inh
CCC(C)Oc1c(OC)cccc1-c1ncc[nH]1 (configuration not stated) | i
CC(C)Cc1ccc(S(=O)(=O)NCc2nc3cccnc3n2Cc2ccccc2)cc1 | i
CCc1ccc(NS(=O)(=O)c2ccc(N)c(S(N)(=O)=O)c2)cc1 | +
CCC(=O)Nc1ccc(S(=O)(=O)NCCn2c(-c3ccc(C)cc3)nc3cccnc32)cc1 | +
O=C(NCCCn1ccnc1)c1cccc2ccnn12 | i
CCCn1c(CNS(=O)(=O)c2ccc(CC(C)C)cc2)nc2cccnc21 | +
CN1CCCCC1CCC(=O)N(Cc1ccc2[nH]ccc2c1)C1CC1 (configuration not stated) | i
Cc1cc(C)cc(NS(=O)(=O)c2cc(C(=O)N3CCCCC3)cs2)c1 | i
COc1cccc(C(=O)Nc2cccc(OCc3cc(=O)n4cc(Cl)ccc4n3)c2)c1 | i
COC(C)(C)CC(C)NC1CCN(c2cccc(C)c2)CC1 (configuration not stated) | i
Cc1cc(C)c(CN2CCC3(CCNC(=O)CC3)CC2)c(C)c1 | +
Cc1ccccc1S(=O)(=O)Nc1cnc(N(C)CCCc2c(C)nn(C)c2C)c(C(=O)O)c1 | i
CC(C)n1cnc2nc(CSc3ccccc3NC(=O)c3ccc(Br)cc3)cc(=O)n21 | i
Cc1noc(C)c1CNC(=O)Cn1c(=O)oc2ccccc21 | i
O=C(Nc1nc2n(n1)C(c1ccc(F)cc1)C=C(c1ccc(Cl)cc1)N2)c1ccco1 (configuration not stated) | i
FC(F)Sc1ccc(Nc2nc(N3CCCC3)nc3c2cnn3-c2ccccc2)cc1 | i
CN1CCN2C[C@@H](NC(=O)CCc3nc4ccccc4[nH]c3=O)C[C@H]2C1 | i
Cc1ccc(CN2CCN(CC(=O)Nc3ccc(C)c(C)c3)S2(=O)=O)cc1 | i
Cc1ccccc1CCC1CCCN(CCO)C1 (configuration not stated) | i
COCC1(Cn2cnc(-c3ccccc3)c2-c2cccc3cnccc23)CC1 | +
COc1ccc(N2C(=O)CCS2(=O)=O)cc1S(=O)(=O)N1C[C@H](C)C[C@H](C)C1 | i
COc1cccc(S(=O)(=O)N2CCN(Cc3nc4cccnc4n3-c3ccccc3)CC2)c1 | i
O=C(NC1CC1)c1nc[nH]c1C(=O)NCc1cccc(C(F)(F)F)c1 | i
COc1cccc(NC(=O)N2CCC(n3cnc4cccnc43)CC2)c1 | +
Cc1ccc(C(=O)Nc2ccccc2SCc2cc(=O)n3c(ncn3C(C)C)n2)cc1F | i
SMILES | FECH inh
Cc1ccccc1NCc1cc(=O)n2[nH]c(NCc3ccccc3)nc2n1 | +
Cc1sc2ncnc(NCCC(C)n3ccnc3)c2c1C (configuration not stated) | i
CCCC(=O)Nc1ccc(Nc2nc(C)cc(Nc3ccc(C)cc3)n2)cc1 | i
Cn1cc(CN(Cc2ccc(CO)o2)C2CC2)cn1 | +
Cc1ccc(CN2CCCN(CC(=O)NCc3ccccc3Cl)S2(=O)=O)cc1 | +
CCCNC(=O)c1nc[nH]c1C(=O)NCC1CCCCC1 | i
CCc1[nH]c2c(CNC(=O)C(C)N3CCN(C)CC3)cc(C)cc2c1C (configuration not stated) | i
COc1ccc(Nc2nc(N3CCN(C)CC3)nc3c2cnn3-c2ccccc2)cc1 | i
CCNC(=O)COc1nc(CC)nc2onc(-c3ccc(F)cc3)c12 | +
CCCC(=O)Nc1ccc(CC(=O)NCc2ccccc2C)cc1 | i
Cc1ccc(CNC(=O)CN2C(=O)C3CCCCN3C(=O)c3ccccc32)cc1 (configuration not stated) | i
CCc1cccc(N2C(=O)N(CC(=O)NC3CCCCC3)c3ccccc3S2(=O)=O)c1 | i
COc1ccc(N2C(=O)CCS2(=O)=O)cc1S(=O)(=O)N1CCN(c2ccccn2)CC1 | i
CCc1c(C)nc2ncnn2c1Sc1ccc(NS(=O)(=O)c2cc(Cl)ccc2OC)cc1 | +
CC(=O)N1c2ccc(S(=O)(=O)N3CCCCC3)cc2CC1C(=O)Nc1ccncc1 (configuration not stated) | i
CCCn1c(CNS(=O)(=O)c2ccc(NC(C)=O)cc2)nc2cccnc21 | i
COc1ccc(OCC(=O)Nc2cccc(OCc3cc(=O)n4ccc(C)cc4n3)c2)cc1 | i
CCCc1c(C)nc2ncnn2c1Sc1ccc(NS(=O)(=O)c2cccc(Cl)c2)cc1 | i
COc1ccc(Cl)cc1NC(=O)Cc1csc(NC(=O)Nc2cccc(Cl)c2)n1 | i
COc1cccc(S(=O)(=O)NCCn2c(C(F)(F)F)nc3cccnc32)c1 | i
Cc1[nH]cnc1-c1nccn1CCC1=CCCCC1 | i
Cc1ccc(C2=CC(c3ccc(F)cc3)n3nc(NS(=O)(=O)c4ccc(C)cc4)nc3N2)cc1 (configuration not stated) | i
CCCN(c1nc2nc(C)cc(C)n2n1)S(=O)(=O)c1ccccc1 | i
COc1ccc(NC(=O)CN(C)S(=O)(=O)c2ccc(C(=O)N3CCOCC3)s2)cc1 | +
Cc1ccc(NC(=O)CN2C(=O)CN(C)C(=O)c3ccccc32)cc1 | i
OCCn1ccnc1-c1ccc2c(c1)Cc1ccccc1-2 | i
